High-throughput results as filed in PubChem BioAssay.
This is a sample that favours compounds with a hit; in the whole collection about 2.7% have one here.
a7 integrin act – integrin-mediated muscular dystrophy alleviation activation. alpha7betagal myoblasts, beta-gal FDG fluorescence, 48 h. Potency, µM (highest dose often 38.3 µM), inactives show top-dose activation, actives largely listed as activators. 0.064% of 350,000 active. AID 624291;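 further: 100% = response of the positive control SU9516; nearly all actives have a fitted effect of over 60% in size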
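Alpha7betagal+/- myoblasts (passage 13) were plated 16-24 hr, then exposed to compounds (1:260 dilution of DMSO stock) for 48 hours at 37C. After MPER lysis, β-galactosidase reporter activity was read as FDG fluorescence (ex 480/em 540) after 30 minutes.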
BRCA1 expr up – increases BRCA1 expression | MCF7-BRCA1-FFLuc reporter, luminescence, 48 h; response scale: scaled: vehicle 0%, 10 µM genistein 100% | Potency, µM (titrated, usually from 46.1 µM), inactives show top-dose activation, most hits filed as activators | 1.1% of 380,000 active | AID 624202; further: nearly all actives have a fitted effect of over 80% in size
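Luminescence from a BRCA1-driven firefly luciferase in MCF7 cells was read after 48 h compound exposure at 37 C. Data normalized against DMSO and a 10microM genistein activation control, then curve-fitted across the titration.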
GLP-1R inv ag – acts as inverse agonist at human GLP-1 receptor; Potency, µM (series often up to 38.3 µM), for inactives: at the top dose activity change, negative = inhibition, actives largely listed as inhibitors; AID 624417; HEK293 GLP-1R CRE-luciferase, luminescence, 24 h; GLP-1R form is constitutively active; P43220; 1.6% of 410,000 active; further: on the % scale 0 is the no-effect control and ±100 the full control effect; nearly all actives have a fitted effect of over 55% in size
Target sequence (P43220 whole entry, looked up): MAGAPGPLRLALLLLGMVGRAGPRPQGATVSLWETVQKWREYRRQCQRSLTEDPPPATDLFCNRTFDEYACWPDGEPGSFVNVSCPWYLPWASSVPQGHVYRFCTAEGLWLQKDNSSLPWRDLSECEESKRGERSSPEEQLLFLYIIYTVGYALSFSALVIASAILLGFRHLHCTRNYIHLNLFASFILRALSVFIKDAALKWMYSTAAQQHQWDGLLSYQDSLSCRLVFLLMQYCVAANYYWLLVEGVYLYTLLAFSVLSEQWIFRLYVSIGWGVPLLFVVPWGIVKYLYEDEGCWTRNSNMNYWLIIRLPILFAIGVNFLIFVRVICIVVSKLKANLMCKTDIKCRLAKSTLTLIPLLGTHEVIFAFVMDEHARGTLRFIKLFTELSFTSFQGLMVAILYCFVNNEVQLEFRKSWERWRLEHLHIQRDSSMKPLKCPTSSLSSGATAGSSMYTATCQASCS
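Constitutively active GLP-1R drives a cAMP-responsive luciferase in stably transfected HEK293 cells; test compounds are added after overnight (12 h) attachment and left 24 hr, and signal loss in luminescence marks inhibition.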
HEK293 tox – cytotoxicity counter-screen for GLP-1 receptor inverse agonists. HEK293 cAMP-luciferase reporter cells, luminescence, 24 h. Potency, µM (doses to about 38.3 µM), without a hit: top-dose activity change, negative = inhibition, hits mostly inhibitors. 0.13% of 410,000 active. AID 624418;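 further: loss of luciferase light is scored as toxicity; on the % scale 0 is the no-effect control and ±100 the full control effect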
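Cells in DMEM/10% Nu serum/1% pen-strep, 1536-well format. Pre-incubated 12 h, dosed with 23 nL compound, incubated a further 24 h. Luciferase detection, 12 min at room temp, luminescence.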
GLP1R ag – agonists of human GLP-1 receptor. HEK293 GLP-1R CRE-luciferase, luminescence, 4-6 h; cells express a hypersensitive GLP-1R form. Potency, µM (highest dose often 45.6 µM), without a hit: top-dose activation, hits mostly activators. 0.007% of 380,000 active. AID 624172; further: % of control where 0% means no effect
The depositor's hits bear a star; i = inactive; ? = inconclusive; nt = no result shown; [ ] = another dose, or the depositor's remark. The call rests on the fitted dose curve; in most records, active means well fitted curve in the direction sought with a large enough effect; inconclusive means small, poorly fitted or top-dose-only effect, or another doubt; inactive means no such curve, though single readings can be large; an effect the other way counts as inactive or inconclusive. Potency means the concentration at half of the fitted maximal effect.

SMILES | a7 integrin act | BRCA1 expr up | GLP-1R inv ag | HEK293 tox | GLP1R ag
COc1ccccc1CN(Cc1nc2ccccc2c(=O)[nH]1)C(=O)Nc1ccc(C)cc1 | -21% | 5% | 10µM* | ? | 6%
O=C(CN1C(=O)CCC1=O)c1ccc(-c2ccccc2)cc1 | 16% | 13µM* | 31% | -4% | 2%
O=C(/C=C(\O)c1ccccc1)C(=O)NNC(=O)c1ccccc1 | -13% | 13µM* | 48% | -34% | 0%
CCc1ccc(NC(=O)CCCN2C(=O)C3CC=CCC3C2=O)cc1 (stereo not given) | -2% | 7.9µM* | ? | -8% | 1%
Clc1cccc(-n2ncc3c(NCCCn4ccnc4)ncnc32)c1 | nt | nt | ? | -7% | nt
Cc1cc(C)n(-c2ccc(C(=O)NC3=NCCS3)cc2)n1 | 0% | 11µM* | 1% | 10% | 3%
O=C(Nc1cccc(Cl)c1)c1ccc(NCCCN2CCOCC2)c([N+](=O)[O-])c1 | -58% | -32% | 5µM* | -10% | -10%
CCCC(=O)Oc1c(S(=O)(=O)c2ccc(C)cc2)c(C)nn1C(C)(C)C | 0% | -13% | 5.6µM* | ? | -2%
N#Cc1ccc(CSc2ccccn2)c(Cl)c1 | ? | 52% | ? | 10% | -2%
O=C(NCCCCCCNC(=O)OCc1ccccc1)OCc1ccccc1 | -9% | 3% | 17% | 0% | -1%
C(=N\Nc1ccccn1)/c1ccc(N2CCOCC2)cc1 | 17% | ? | -11% | 5% | 1%
CCc1cccc(NC(=O)COC(=O)c2cn(CC)c3nc(C)ccc3c2=O)c1 | nt | 6% | 8% | 6% | 1%
CCNC(=O)c1cccc(NC(=O)c2cc(C3CC3)nc3c2cnn3C(C)C)c1 | -8% | -17% | 10µM* | -18% | 12%
CCOC(=O)c1sc(NC(=O)c2ccc(Cl)s2)cc1C | -4% | 4.5µM* | 2% | -7% | 0%
CCN(CC)c1ccc(-c2nnc(SCC(=O)NCc3ccco3)n2C)cc1 | nt | 9% | nt | nt | nt
CC(=NNC(=S)N(Cc1ccccn1)Cc1ccccn1)c1cnccn1 | -56% | -86% | ? | 4.5µM* | -5%
Cc1ccc2c(=O)cc(C(=O)Nc3nc4ccc(Cl)cc4s3)oc2c1C | nt | nt | -5% | -8% | nt
CC(C)Cc1nc2ccccc2n1CCc1ccccc1 | 2% | -7% | 13µM* | ? | 18%
COc1ccc(-c2nc3ccccc3s2)cc1NC(=O)c1cccc(F)c1 | nt | nt | 7% | -4% | nt
Cc1ccc(-c2nc3sc(CCNS(=O)(=O)c4cc(F)ccc4F)c(C)n3n2)cc1 | nt | nt | -24% | -15% | nt
CC1CCC(C(C)C)C(OCC(O)CNC(C)(C)C)C1 (stereo not given) | -49% | -2% | 11µM* | -15% | 12%
O=S(=O)(c1ccccc1)n1ccc(-c2cnc(-c3ccccc3)s2)n1 | -50% | 7.9µM* | 0% | -14% | 4%
Cc1cccc(NC(=O)c2ccc(OCC3CCCO3)cc2)c1C (stereo not given) | -59% | 14µM* | 8% | -27% | 1%
CCOC(=O)c1c(C)[nH]c(C)c1S(=O)(=O)NCC(=O)Nc1ccc(C)cc1C | nt | -18% | -1% | -5% | nt
CCOc1ccc(NC(=O)CSc2cn(CC(=O)N3CCCCCC3)c3ccccc23)cc1 | nt | nt | ? | -3% | nt
COc1ccccc1NC(=O)Cn1c(=O)n(CC2CCC(C(=O)NCCc3ccccc3)CC2)c(=O)c2ccccc21 (stereo not given) | nt | 3% | -23% | 4% | -1%
CN(C(=O)c1ccccc1Cl)C1CCCCC1 | 3% | 13% | 4% | 3% | 4%
O=C(CSc1nnc(-c2ccco2)n1Cc1ccccc1)c1ccccc1 | -9% | 4µM* | ? | -7% | 7%
CC(C)(C)NC(=O)C(c1ccccc1)n1c(=O)c(-c2cc3ccccc3[nH]2)nc2ccccc21 (stereo not given) | nt | nt | ? | i | nt
